35 compounds from PubChem BioAssay (Tox21) can be followed below.

A number with no mark means an inactive call. Records with an inconclusive call do not appear. Where a call stands in place of a potency, no number is given. The source made the active and inactive calls. Unless noted, calls come from the whole dose curve; as a rule, active = well fitted curve in the direction sought with a large enough effect in the repeat runs; inconclusive = weak or mixed curves; inactive = flat fitted curve, though single readings scatter.

The first assay is described as follows: qHTS assay for small molecule disruptors of the mitochondrial membrane potential - cell viability (AID 720634; calls by dose curve;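 note: human HepG2 liver cancer cells; nearly all actives have a fitted effect of over 20% in size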). The conditions noted are these: HepG2 viability, ATP luminescence (CellTiter-Glo), 1 h; series mostly up to 83.2 µM. The method, boiled down: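 HepG2 cells, 2,000 per well, attached overnight, then treated 1 hr at 37 C, 5% CO2. Viability read as ATP by CellTiter-Glo luminescence after 30 min at room temperature. Read in the same wells as the m-MPI membrane-potential dye assay.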
Background: In qHTS, concentration-response curves come from the screen itself.
In the case of `CC1=NNC(=O)N(/N=C/c2cccnc2)C1`, the Potency result was “inactive”.
On the same count and under the same terms, under `CC(C)COP(=O)(OCC(C)C)OCC(C)C` stands “inactive”; under `Clc1cccc(N2CCNCC2)c1`, “inactive”.
Consider `ClCC(Cl)(Cl)Cl`, for which the Potency entry is “inactive”.
Still for that read-out and setting: under `CCCCN(CCCCO)N=O` stands “inactive”.
The same measure, in the same setting: under `CC(C)CP(=S)(S)CC(C)C` stands “inactive”.
On the same count and under the same terms, under `CCS(=O)(=O)C(C)(C)S(=O)(=O)CC` stands “inactive”.
As to `O=C(Oc1ccc(Br)cc1)N1CCN2CCC1CC2`, the Potency entry was “inactive”.
Still for that read-out and setting: under `CC(C1CC1)C(O)(Cn1cncn1)c1ccc(Cl)cc1` (stereo not given) stands “inactive”.
Turning to `CC(CC(C#N)(c1ccccc1)c1ccccc1)N(C)C` (stereo not given), the Potency entry is “inactive”.
Regarding `NC(=O)O`, the Potency entry was “inactive”.
Same read-out and setting: under `O=C(NCO)NCO` stands “inactive”.
Same read-out and setting: under `O=C(CCN1CC1)OCC(CO)(COC(=O)CCN1CC1)COC(=O)CCN1CC1` stands “inactive”; under `CNC(=O)Oc1ccccc1C1OCCO1`, “inactive”; under `O=[N+]([O-])c1ccc2c3c(cccc13)CC2`, “inactive”.
The same measure, in the same setting: under `C=CC1CC=CCC1` (stereo not given) stands “inactive”; under `O=NN1CCN(N=O)CC1`, “inactive”; under `CCCCc1c(C)nc(NCC)[nH]c1=O`, “inactive”.
As for `COc1ccc2c(c1OC)CN1CCc3cc4c(cc3C1C2)OCO4` (stereo not given), the Potency entry was “inactive”.
Same read-out and setting: under `Cc1cccc(C#N)c1` stands “inactive”; under `ClC(Br)Br`, “inactive”.
On the same count and under the same terms, with `C#C[C@]1(O)C=C[C@H]2[C@@H]3CCC4=CC(=O)CC[C@@H]4[C@H]3CC[C@@]21CC` the entry was “inactive”.
The same measure, in the same setting: under `CC(N)=S` stands “inactive”; under `O=C(N[C@H]1CN2CCC1CC2)c1cc2ccoc2cn1`, “inactive”; under `CCOC(=O)N(C)C(=O)CSP(=S)(OCC)OCC`, “inactive”.
On to `O=C1c2ccccc2C(=O)c2ccccc21`, for which the Potency entry was “inactive”.
Regarding `C=C(C)CN(CC)c1c([N+](=O)[O-])cc(C(F)(F)F)cc1[N+](=O)[O-]`, the Potency entry was “inactive”.
Same read-out and setting: with `CNC(=O)O/N=C(\C)SC` the entry was “inactive”.
Still for that read-out and setting: under `CCS(=O)(=O)CCSP(=O)(OC)OC` stands “inactive”.
Take `CNC(=O)Oc1ccc(N(C)C)c(C)c1`: the Potency result was “inactive”.
As to `COc1cc(OC)nc(Sc2cccc(Cl)c2C(=O)O)n1`, the Potency entry is “inactive”.
For the compound `O=S(=O)(O)C(F)(F)C(F)(F)C(F)(F)C(F)(F)C(F)(F)C(F)(F)F`, the Potency entry was “inactive”.
Same read-out and setting: under `Nc1cnn(-c2ccccc2)c(=O)c1Cl` stands “inactive”; under `CN1C[C@@H](NS(=O)(=O)N(C)C)C[C@@H]2c3cccc4c3c(cn4C)C[C@H]21`, “inactive”; under `CCOC(=O)NC(=S)Nc1ccccc1NC(=S)NC(=O)OCC`, “inactive”.

The next assay is described as follows: qHTS assay to test for compound auto fluorescence at 590 nm (red) in HepG2 cells (AID 720674). The conditions noted are these: HepG2 autofluorescence, red 540/590 nm, 1 h; series mostly up to 91.3 µM. The method, boiled down: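 We screened compounds on adherent HepG2 cells, incubating them for an hour at 37 C in 5% CO2 before reading emission at 590 nm under 540 nm excitation; values reflect equivalence to Rose Bengal sodium fluorescence.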
Turning to `CC1=NNC(=O)N(/N=C/c2cccnc2)C1`, the result was inactive.
Still for that read-out and setting: under `CC(C)COP(=O)(OCC(C)C)OCC(C)C` stands “inactive”; under `Clc1cccc(N2CCNCC2)c1`, “inactive”.
Same read-out and setting: under `ClCC(Cl)(Cl)Cl` stands “inactive”; under `CCCCN(CCCCO)N=O`, “inactive”; under `CC(C)CP(=S)(S)CC(C)C`, “inactive”.
The same measure, in the same setting: under `CCS(=O)(=O)C(C)(C)S(=O)(=O)CC` stands “inactive”.
Consider `O=C(Oc1ccc(Br)cc1)N1CCN2CCC1CC2`, for which the result was inactive.
On the same count and under the same terms, under `CC(C1CC1)C(O)(Cn1cncn1)c1ccc(Cl)cc1` (stereo not given) stands “inactive”; under `CC(CC(C#N)(c1ccccc1)c1ccccc1)N(C)C` (stereo not given), “inactive”; under `NC(=O)O`, “inactive”.
In the case of `O=C(NCO)NCO`, the outcome was inactive.
Same read-out and setting: with `O=C(CCN1CC1)OCC(CO)(COC(=O)CCN1CC1)COC(=O)CCN1CC1` the entry was “inactive”; with `CNC(=O)Oc1ccccc1C1OCCO1`, “inactive”.
Same read-out and setting: with `O=[N+]([O-])c1ccc2c3c(cccc13)CC2` the entry was “inactive”; with `C=CC1CC=CCC1` (stereo not given), “inactive”; with `O=NN1CCN(N=O)CC1`, “inactive”.
`CCCCc1c(C)nc(NCC)[nH]c1=O`: the outcome was inactive.
For the compound `COc1ccc2c(c1OC)CN1CCc3cc4c(cc3C1C2)OCO4` (stereo not given), the fluorescence, relative to Rose Bengal was 0.552% [at 18.6 µM].
For the compound `Cc1cccc(C#N)c1`, the compound was called inactive.
Same read-out and setting: with `ClC(Br)Br` the entry was “inactive”.
The same measure, in the same setting: under `C#C[C@]1(O)C=C[C@H]2[C@@H]3CCC4=CC(=O)CC[C@@H]4[C@H]3CC[C@@]21CC` stands “inactive”.
On the same count and under the same terms, with `CC(N)=S` the entry was “inactive”; with `O=C(N[C@H]1CN2CCC1CC2)c1cc2ccoc2cn1`, “inactive”; with `CCOC(=O)N(C)C(=O)CSP(=S)(OCC)OCC`, “inactive”.
Take `O=C1c2ccccc2C(=O)c2ccccc21`: the call was inactive.
Regarding `C=C(C)CN(CC)c1c([N+](=O)[O-])cc(C(F)(F)F)cc1[N+](=O)[O-]`, the compound was classed as inactive.
On the same count and under the same terms, with `CNC(=O)O/N=C(\C)SC` the entry was “inactive”; with `CCS(=O)(=O)CCSP(=O)(OC)OC`, “inactive”; with `CNC(=O)Oc1ccc(N(C)C)c(C)c1`, “inactive”.
Turning to `COc1cc(OC)nc(Sc2cccc(Cl)c2C(=O)O)n1`, the call was inactive.
With `O=S(=O)(O)C(F)(F)C(F)(F)C(F)(F)C(F)(F)C(F)(F)C(F)(F)F`, the call was inactive.
With `Nc1cnn(-c2ccccc2)c(=O)c1Cl`, the outcome was inactive.
Same read-out and setting: with `CN1C[C@@H](NS(=O)(=O)N(C)C)C[C@@H]2c3cccc4c3c(cn4C)C[C@H]21` the entry was “inactive”.
As to `CCOC(=O)NC(=S)Nc1ccccc1NC(=S)NC(=O)OCC`, the call was inactive.

The nature of a further assay: qHTS assay to test for compound auto fluorescence at 535 nm (green) in HepG2 cells (AID 720675). The conditions noted are these: green autofluorescence 485/535 nm, 1 h; series mostly up to 91.3 µM.
As for `CC1=NNC(=O)N(/N=C/c2cccnc2)C1`, the outcome was inactive.
Same read-out and setting: under `CC(C)COP(=O)(OCC(C)C)OCC(C)C` stands “inactive”; under `Clc1cccc(N2CCNCC2)c1`, “inactive”; under `ClCC(Cl)(Cl)Cl`, “inactive”.
The same measure, in the same setting: under `CCCCN(CCCCO)N=O` stands “inactive”; under `CC(C)CP(=S)(S)CC(C)C`, “inactive”.
Same read-out and setting: with `CCS(=O)(=O)C(C)(C)S(=O)(=O)CC` the entry was “inactive”; with `O=C(Oc1ccc(Br)cc1)N1CCN2CCC1CC2`, “inactive”.
In the case of `CC(C1CC1)C(O)(Cn1cncn1)c1ccc(Cl)cc1` (stereo not given), the compound was classed as inactive.
Same read-out and setting: with `CC(CC(C#N)(c1ccccc1)c1ccccc1)N(C)C` (stereo not given) the entry was “inactive”.
On the same count and under the same terms, under `NC(=O)O` stands “inactive”; under `O=C(NCO)NCO`, “inactive”.
Still for that read-out and setting: with `O=C(CCN1CC1)OCC(CO)(COC(=O)CCN1CC1)COC(=O)CCN1CC1` the entry was “inactive”; with `CNC(=O)Oc1ccccc1C1OCCO1`, “inactive”; with `O=[N+]([O-])c1ccc2c3c(cccc13)CC2`, “inactive”.
With `C=CC1CC=CCC1` (stereo not given), the compound was classed as inactive.
Same read-out and setting: under `O=NN1CCN(N=O)CC1` stands “inactive”.
Still for that read-out and setting: with `CCCCc1c(C)nc(NCC)[nH]c1=O` the entry was “inactive”.
For the compound `COc1ccc2c(c1OC)CN1CCc3cc4c(cc3C1C2)OCO4` (stereo not given), the fluorescence, % of fluorescein control was -0.0763% [at 18.6 µM].
On to `Cc1cccc(C#N)c1`, for which the outcome was inactive.
On the same count and under the same terms, with `ClC(Br)Br` the entry was “inactive”; with `C#C[C@]1(O)C=C[C@H]2[C@@H]3CCC4=CC(=O)CC[C@@H]4[C@H]3CC[C@@]21CC`, “inactive”.
On the same count and under the same terms, under `CC(N)=S` stands “inactive”; under `O=C(N[C@H]1CN2CCC1CC2)c1cc2ccoc2cn1`, “inactive”.
Take `CCOC(=O)N(C)C(=O)CSP(=S)(OCC)OCC`: the outcome was inactive.
Consider `O=C1c2ccccc2C(=O)c2ccccc21`, for which the compound was called inactive.
Same read-out and setting: with `C=C(C)CN(CC)c1c([N+](=O)[O-])cc(C(F)(F)F)cc1[N+](=O)[O-]` the entry was “inactive”; with `CNC(=O)O/N=C(\C)SC`, “inactive”.
Consider `CCS(=O)(=O)CCSP(=O)(OC)OC`, for which the compound was classed as inactive.
On the same count and under the same terms, with `CNC(=O)Oc1ccc(N(C)C)c(C)c1` the entry was “inactive”; with `COc1cc(OC)nc(Sc2cccc(Cl)c2C(=O)O)n1`, “inactive”.
`O=S(=O)(O)C(F)(F)C(F)(F)C(F)(F)C(F)(F)C(F)(F)C(F)(F)F`: the compound was classed as inactive.
The same measure, in the same setting: under `Nc1cnn(-c2ccccc2)c(=O)c1Cl` stands “inactive”; under `CN1C[C@@H](NS(=O)(=O)N(C)C)C[C@@H]2c3cccc4c3c(cn4C)C[C@H]21`, “inactive”.
Still for that read-out and setting: under `CCOC(=O)NC(=S)Nc1ccccc1NC(=S)NC(=O)OCC` stands “inactive”.
